Data reported in PubChem BioAssay (Tox21).
Values joined by “and” are separate entries in the source; they are usually repeats but may differ in a detail not shown here. Equal entries are not always repeated. Inconclusive results are not listed. More than one record can exist for a structure, and the calls need not agree. Active and inactive are the calls of the source. Unless noted, the call rests on the fitted dose curve; in most records, active means well fitted curve in the direction sought with a large enough effect in the repeat runs; inconclusive means weak or mixed curves; inactive means no such curve, though single readings can be large; an effect the other way counts as inactive or inconclusive.

Experiments:
[1] = qHTS assay to identify aromatase inhibitors - cell viability counter screen (AID 743084);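 further: cells stimulated with testosterone during compound exposure; nearly all actives have a fitted effect of over 55% in size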; further: potency means the concentration at half of the fitted maximal effect
[2] = biological target: Aryl hydrocarbon receptor (Homo sapiens) (UniProt P35869); assay: qHTS assay to identify small molecule that activate the aryl hydrocarbon receptor (AhR) signaling pathway (AID 743085); further: nearly all actives have a fitted effect of over 15% in size; further: potency means the concentration at half of the fitted maximal effect;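 on activation: HG2L7.5c1 human HepG2 liver cells with stably integrated DRE-driven firefly reporter; series mostly up to about 70 µM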
Aryl hydrocarbon receptor (Homo sapiens), sequence (P35869 whole entry, looked up): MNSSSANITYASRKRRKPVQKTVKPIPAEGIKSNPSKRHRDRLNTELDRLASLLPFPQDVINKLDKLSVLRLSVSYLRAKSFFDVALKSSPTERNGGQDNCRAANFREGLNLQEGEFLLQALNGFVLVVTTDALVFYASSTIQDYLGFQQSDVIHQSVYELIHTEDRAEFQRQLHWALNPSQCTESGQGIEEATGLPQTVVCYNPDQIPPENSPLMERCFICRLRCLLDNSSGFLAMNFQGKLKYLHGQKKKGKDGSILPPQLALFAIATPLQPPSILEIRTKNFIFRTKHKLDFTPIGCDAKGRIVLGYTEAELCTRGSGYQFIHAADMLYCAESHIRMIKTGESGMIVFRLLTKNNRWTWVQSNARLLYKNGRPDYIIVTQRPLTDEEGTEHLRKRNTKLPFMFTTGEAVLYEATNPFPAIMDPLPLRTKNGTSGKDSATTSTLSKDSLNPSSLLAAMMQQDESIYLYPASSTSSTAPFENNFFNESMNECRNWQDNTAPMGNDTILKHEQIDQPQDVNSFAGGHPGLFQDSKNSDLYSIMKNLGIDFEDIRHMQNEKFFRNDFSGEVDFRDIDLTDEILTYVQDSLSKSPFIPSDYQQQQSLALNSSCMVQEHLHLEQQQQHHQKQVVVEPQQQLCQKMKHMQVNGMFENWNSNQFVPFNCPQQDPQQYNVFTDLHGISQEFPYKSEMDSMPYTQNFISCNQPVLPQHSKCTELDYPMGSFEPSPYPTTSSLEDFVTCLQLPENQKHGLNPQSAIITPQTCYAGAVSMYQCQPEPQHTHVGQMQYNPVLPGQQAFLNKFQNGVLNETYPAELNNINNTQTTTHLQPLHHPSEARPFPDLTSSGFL
Procedure, shortened: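 A multiplexed format paired cell viability (CellTiter-Fluor fluorescence) with AhR-dependent luciferase output (ONE-Glo luminescence) in the same wells of HepG2 DRE-luc cells after 24 h compound exposure at 37C.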

[3] = qHTS assay to identify small molecule that activate the aryl hydrocarbon receptor (AhR) signaling pathway - cell viability counter screen (AID 743086);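 further: HepG2 liver cells carrying the AhR DRE luciferase reporter; series mostly up to about 70 µM; nearly all actives have a fitted effect of over 45% in size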
Procedure, shortened: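 Cytotoxicity counter screen: CellTiter-Fluor signal (30 min, 37 C) in 4000 HepG2 cells/well carrying the DRE-luciferase reporter, following 24 h compound exposure at 37 C.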

[4] = biological target: Peroxisome proliferator-activated receptor gamma (Homo sapiens) (UniProt P37231); assay: qHTS assay to identify small molecule agonists of the peroxisome proliferator-activated receptor gamma (PPARg) signaling pathway (AID 743094; active means well fitted activation curve with a large enough effect in the signal ratio in the repeat runs, not every such curve was filed as active; the % refers to the signal ratio)
Peroxisome proliferator-activated receptor gamma (Homo sapiens), sequence (P37231 whole entry, looked up): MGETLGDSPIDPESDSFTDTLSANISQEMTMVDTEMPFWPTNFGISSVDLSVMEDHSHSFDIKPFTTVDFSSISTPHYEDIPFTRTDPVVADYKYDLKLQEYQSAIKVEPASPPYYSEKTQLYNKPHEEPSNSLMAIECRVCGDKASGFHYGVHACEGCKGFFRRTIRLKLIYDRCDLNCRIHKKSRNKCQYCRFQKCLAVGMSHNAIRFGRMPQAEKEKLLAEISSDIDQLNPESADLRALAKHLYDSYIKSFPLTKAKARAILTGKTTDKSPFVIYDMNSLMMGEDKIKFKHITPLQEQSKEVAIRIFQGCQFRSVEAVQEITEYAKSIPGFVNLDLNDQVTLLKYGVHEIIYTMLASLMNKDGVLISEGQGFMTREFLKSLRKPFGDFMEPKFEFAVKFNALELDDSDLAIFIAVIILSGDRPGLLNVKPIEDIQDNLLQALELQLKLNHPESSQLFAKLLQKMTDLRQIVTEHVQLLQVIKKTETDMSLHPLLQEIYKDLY
Procedure, shortened: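 Cell-based bla reporter, HEK293H background, PPARg-driven UAS. Pre-incubation 5 h, 37C, 5% CO2. Compound 17 h, 37C. Substrate 1 h RT; fluorescence.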

[5] = biological target: Peroxisome proliferator-activated receptor gamma (Homo sapiens) (UniProt P37231); assay: qHTS assay to identify small molecule antagonists of the peroxisome proliferator-activated receptor gamma (PPARg) signaling pathway (AID 743191; calls by dose curve; further: series mostly up to about 63 µM; nearly all actives have a fitted effect of over 30% in size)
Procedure, shortened: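 Beta-lactamase reporter under UAS control in HEK293H PPARg-bla cells; compound treatment 17 h at 37C. Read-out: fluorescence intensity after 1 h room-temperature incubation with LiveBLAzer B/G FRET substrate.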

[6] = qHTS assay to identify small molecule antagonists of the peroxisome proliferator-activated receptor gamma (PPARg) signaling pathway - cell viability counter screen (AID 743194); further: nearly all actives have a fitted effect of over 55% in size; further: potency means the concentration at half of the fitted maximal effect
Procedure, shortened: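 Viability was measured as CellTiter-Glo luminescence in GeneBLAzer PPARg UAS-bla HEK293H cells. These cells had been exposed 17 h at 37 C to compounds together with rosiglitazone at 50 nM final, with the beta-lactamase readout taken in the same wells.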

[7] = qHTS assay for small molecule agonists of the antioxidant response element (ARE) signaling pathway (AID 743202; active means well fitted activation curve with a large enough effect in the signal ratio in the repeat runs, not every such curve was filed as active; the % refers to the signal ratio; further: potency means the concentration at half of the fitted maximal effect)
Procedure, shortened: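 Beta-lactamase reporter activity, read as fluorescence intensity, reflects ARE/Nrf2 pathway induction in HepG2 cells after 16 h compound exposure at 37 C; substrate loading was 2 h at room temperature.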

[8] = qHTS assay for small molecule agonists of the antioxidant response element (ARE) signaling pathway - cell viability counter screen (AID 743203; calls by dose curve; further: nearly all actives have a fitted effect of over 55% in size; further: potency means the concentration at half of the fitted maximal effect)
Procedure, shortened: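 Measured in the same wells as the beta-lactamase ARE reporter, this read-out is CellTiter-Glo luminescence from HepG2 ARE-bla cells given compounds for 16 hrs.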

[9] = qHTS assay for small molecule activators of the heat shock response signaling pathway - cell viability counter screen (AID 743209); further: nearly all actives have a fitted effect of over 50% in size; further: potency means the concentration at half of the fitted maximal effect
Procedure, shortened: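 Same-well multiplex: after 2.5 h room-temperature incubation with LiveBLAzer B/G substrate and fluorescence reading, CellTiter-Glo reagent was added to HSE-bla HeLa cells that had received compound for 5 h at 37 C; luminescence read after 30 min.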

[10] = qHTS assay for small molecule activators of the heat shock response signaling pathway (AID 743210; active means well fitted activation curve with a large enough effect in the signal ratio in the repeat runs, with a control signal flat, not every such curve was filed as active; the % refers to the signal ratio;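 further: HeLa cells with beta-lactamase reporter driven by heat shock elements; series mostly up to about 63 µM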)
Procedure, shortened: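 Fluorescence from a cleaved B/G FRET substrate (2.5 h, room temp) reports HSE-driven beta-lactamase in HeLa cells treated 5 h at 37 C with DMSO-dissolved compounds.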
On the % scale 0 is the no-effect control and ±100 the full control effect.

CCc1ccc(C(c2ccc(CC)cc2)C(Cl)Cl)cc1
inactive: Potency [1] | Potency [2] | Potency [3] | Potency [4] | Potency [5] | Potency [6] | Potency [7] | Potency [8] | Potency [9] | Potency [10]

CC[C@@H](N)CO
inactive: Potency [1] | Potency [2] | Potency [3] | Potency [4] | Potency [6] | Potency [7] | Potency [8] | Potency [10]

CC(C)(O)CCC(C)(C)O
inactive: Potency [1] | Potency [2] | Potency [3] | Potency [4] | Potency [6] | Potency [7] | Potency [8] | Potency [9] | Potency [10]

c1ccc2n[nH]nc2c1
inactive: Potency [1] | Potency [2] | Potency [3] | Potency [4] | Potency [5] | Potency [6] | Potency [7] | Potency [8] | Potency [9] | Potency [10]

O=C(O)c1cn(-c2ccc(F)cc2)c2cc(N3CCNCC3)c(F)cc2c1=O
inactive: Potency [1] | Potency [2] | Potency [3] | Potency [4] | Potency [6] | Potency [7] | Potency [8] | Potency [9] | Potency [10]

CC1=CC(=O)c2ccccc2C1=O
inactive: Potency [3] | Potency [4]
active: Potency [2] 6.68 µM and 24.3 µM | Potency [6] 11 µM and 26.6 µM | Potency [7] 9.44 µM | Potency [8] 24.3 µM and 29.8 µM | Potency [9] 15.5 µM and 2.66 µM
inactive and 24.3 µM (active): Potency [1]

CN1C(=O)c2ccc([N+](=O)[O-])cc2C1=O
inactive: Potency [1] | Potency [2] | Potency [3] | Potency [4] | Potency [5] | Potency [6] | Potency [8] | Potency [9] | Potency [10]

Cc1cc(C(C)(C)C)c(O)c(C(C)(C)C)c1
inactive: Potency [1] | Potency [2] | Potency [3] | Potency [4] | Potency [5] | Potency [6] | Potency [7] | Potency [8] | Potency [9] | Potency [10]

CCn1cc(C(=O)O)c(=O)c2cc(F)c(N3CCNC(C)C3)c(F)c21 (stereo not drawn)
inactive: Potency [1] | Potency [2] | Potency [3] | Potency [4] | Potency [6] | Potency [7] | Potency [8] | Potency [9] | Potency [10]

CC(=O)OCC1=C(C(=O)O)N2C(=O)[C@@H](NC(=O)Cc3cccs3)[C@H]2SC1
inactive: Potency [1] | Potency [2] | Potency [3] | Potency [4] | Potency [5] | Potency [6] | Potency [8] | Potency [9]

CCC(CO)(CO)COCC(CC)(CO)CO
inactive: Potency [1] | Potency [2] | Potency [3] | Potency [4] | Potency [5] | Potency [6] | Potency [7] | Potency [8] | Potency [9] | Potency [10]

NC(Cc1ccc(Cl)cc1)C(=O)O (stereo not drawn)
inactive: Potency [1] | Potency [2] | Potency [3] | Potency [4] | ratio activity, negative = inhibition [5] -10.6% [at 0.55 µM] | activity change, negative = cytotoxicity [6] 2.82% [at 0.55 µM] | viability change, negative = cytotoxic [8] 0.376% [at 0.756 µM] | activation [10] 1.36% [at 0.55 µM]

C=C(C)C(=O)O
inactive: Potency [1] | Potency [2] | Potency [3] | Potency [4] | Potency [6] | Potency [7] | Potency [8] | Potency [9] | Potency [10]

CCOc1ccccc1C(N)=O
inactive: Potency [1] | Potency [2] | Potency [3] | Potency [4] | Potency [5] | Potency [6] | Potency [7] | Potency [8] | Potency [9] | Potency [10]

O=C(O)c1cccc(C(=O)O)c1
inactive: Potency [1] | Potency [2] | Potency [3] | Potency [4] | Potency [5] | Potency [6] | Potency [8] | Potency [9] | Potency [10]

COc1cc(C(=S)N2CCOCC2)ccc1O
inactive: Potency [1] | Potency [2] | Potency [3] | Potency [4] | Potency [6] | Potency [7] | Potency [8] | Potency [9]

C=CS(=O)(=O)O
inactive: Potency [1] | Potency [2] | Potency [3] | Potency [4] | Potency [5] | Potency [6] | Potency [7] | Potency [8] | Potency [9] | Potency [10]

COC(c1ccccc1)(c1ccccc1)[C@H](Oc1nc(C)cc(C)n1)C(=O)O
inactive: Potency [1] | Potency [2] | Potency [3] | Potency [4] | Potency [5] | Potency [6] | Potency [7] | Potency [8] | Potency [10]

CC(=O)OCCOCCOCCOC(C)=O
inactive: Potency [1] | Potency [2] | Potency [3] | Potency [4] | Potency [5] | Potency [6] | Potency [7] | Potency [8] | Potency [9] | Potency [10]
